Results reported in PubChem BioAssay (Tox21).
Results filed as inconclusive are left out. Some structures have more than one record in an assay (separate samples or runs), and their calls can disagree. Calls of active or inactive are those of the source. The call rests on the fitted dose curve; in most records, active means well fitted cell-killing curve with a large enough effect in the repeat runs; inconclusive means weak or mixed curves, or effect the other way; inactive means no such curve, though single readings can be large or run the other way.

Test: qHTS assay to identify small molecule agonists of the estrogen receptor alpha (ER-alpha) signaling pathway in the presence of an antagonist - cell viability counter screen (AID 1259386);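 further: cells exposed to compounds for 22 h at 37 °C before the viability read; nearly all actives have a fitted effect of over 30% in size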
Conditions: VM7Luc4E2 viability, CellTiter-Fluor fluorescence, 22 h; series mostly up to 92.4 µM; activity change, negative = cytotoxicity: at the top concentration
Text: National Center for Advancing Translational Sciences [NCATS]
NIH Chemical Genomics Center [NCGC]
U.S. Environmental Protection Agency [EPA]
National Institutes of Environmental Health Sciences [NIEHS]
National Toxicology Program [NTP]
U.S. Food and Drug Administration [FDA]
Estrogen receptor (ER), a member of nuclear hormone receptor plays an important role in development, metabolic homeostasis and reproduction. Two subtypes of ER, ER-alpha and ER-beta, have similar expression patterns with some uniqueness in both types. Endocrine disrupting chemicals (EDCs) and their interactions with steroid hormone receptors like ER causes disruption of normal endocrine function. Therefore, it is important to understand the effect of environmental chemicals in ER signaling pathway. For identifying ER agonists, VM7Luc4E2 cell line has been used in the current assay.
VM7Luc4E2 cell line (provided by Denison MS, University of California) endogenously expresses full-length ER-alpha and is stably transfected with a plasmid containing four estrogen responsive elements (ERE) upstream of a luciferase reporter gene. This current screening for measuring luciferase reporter gene activity using VM7Luc4E2 cells against Tox21 10K library collection is a confirmation study on agonist mode screening in presence of ER-antagonist (ICI-182,780) at 10.0nM final concentration. The cytotoxicity of the compounds was tested in parallel by measuring the cell viability using CellTiter-Fluor assay system (Promega, Madison, WI) in the same wells.
Tox21 Assay Protocol Summary:
VM7Luc4E2 cells were cultured in phenol red free assay medium containing 10% charcoal stripped FBS for 5 days prior to the assay. The cells were dispensed at 4,000 cells in 4uL of assay medium per well into white wall/solid-bottom 1536-well plates (Corning Life Sciences, Corning, NY) using a Multidrop Combi (Thermo Fisher Scientific Inc., Waltham, MA) dispenser. After the assay plates were incubated at 37C and 5% CO2 for 24hr, 1uL of 10.0nM (final concentration) ICI-182,780 or assay buffer was added using two separate tips of Flying Reagent Dispenser (FRD, Aurora Discovery, San Diego, CA). Then 23nL of compounds dissolved in DMSO at 15 concentrations and positive controls or DMSO only was transferred to the assay plates by a Pintool station (Wako, San Diego, CA). The assay plates were incubated at 37C and 5% CO2 for 22hr. After 21hr incubation at 37C, 1uL/well CellTiter-Fluor reagent (Promega Corporation, Madison, WI) was added to each well using FRD and after 1hr incubation at 37C and 5% CO2, the fluorescence signal was measured on ViewLux plate reader (PerkinElmer, Shelton, CT).
On the % scale 0 is the no-effect control and ±100 the full control effect; potency means the concentration at half of the fitted maximal effect.

| Structure (SMILES) | activity change, negative = cytotoxicity | Potency |
| --- | --- | --- |
| CCCCCCCC/C=C\CCCCCCCC(=O)OCCO | -0.3% (inactive) | – |
| CC(C)(C)C(O)/C=C/c1ccc2c(c1)OCO2 (stereo not given) | 1.41% [at 42.5 µM] (inactive) | – |
| O=C(C(=O)c1ccco1)c1ccco1 | -1.24% (inactive) | – |
| COC(CC(C)CCCC(C)(C)O)OC (stereo not given) | -0.522% (inactive) | – |
| CC(=O)N[C@@H](Cc1ccc(O)cc1)C(=O)O | 7.63% [at 42.5 µM] (inactive) | – |
| CC(C)C(=O)OCCOc1ccccc1 | 3.11% (inactive) | – |
| COc1ccc(/C=C/C(=O)c2ccc(OC)cc2OC)cc1 | 3.97% [at 42.5 µM] (inactive) | – |
| Cc1ccccc1S(N)(=O)=O | 1.64% (inactive) | – |
| O=C1OC(=O)c2c(Br)c(Br)c(Br)c(Br)c21 | -2.32% (inactive) | – |
| COc1ccc2nc(S(=O)Cc3ncc(C)c(OC)c3C)[nH]c2c1 (stereo not given) | – | 48 µM (active) and inactive |
| O=C(O)c1cc(Cl)cc(Cl)c1O | 4.23% (inactive) | – |
| CC(C)(C)CCCCCCOC(=O)c1ccccc1C(=O)OCCCCCCC(C)(C)C | 0.735% (inactive) | – |
| O=C(O)CNC(=O)c1ccccc1I | 0.958% [at 42.5 µM] (inactive) | – |
| C=CCOC(=O)COCCC(C)C | -2.7% (inactive) | – |
| CCOCCC(=O)OCC | 2% (inactive) | – |
| CC(C)COC(=O)COc1cc(Cl)c(Cl)cc1Cl | -0.0754% (inactive) | – |
| CC1C(C)(C)C2=C(C(=O)CCC2)C1(C)C (stereo not given) | -1.73% (inactive) | – |
| CO[C@@H]1[C@@H](OC)[C@H](C)[C@@](O)(CC(=O)O)O[C@H]1[C@H](C)[C@H]1O[C@@]2(CC[C@@](C)([C@H]3CC[C@@](C)([C@@H]4O[C@@H]([C@H]5O[C@](C)(O)[C@H](C)C[C@@H]5C)C[C@@H]4OC4C[C@H](OC)[C@@H](OC)[C@H](C)O4)O3)O2)C[C@H](O)[C@H]1C (stereo not given in full) | – | 2.37 µM (active) |
| CCC1CCC(CCC(=O)O)C1 (stereo not given) | 0.834% (inactive) | – |
| COC(C)(C)OC | -0.897% (inactive) | – |

| Structure (SMILES) | activity change, negative = cytotoxicity | Potency |
| --- | --- | --- |
| CCCCCc1ccco1 | -0.239% [at 42.5 µM] (inactive) | – |
| SCCc1cnccn1 | -8.66% (inactive) | – |
| CC1=CC[C@@H]2C[C@H]1C2(C)C | 3.72% [at 19 µM] (inactive) | – |
| CCN(CC)c1ccc(C(=C2C=CC(=[N+](CC)CC)C=C2)c2ccc(S(=O)(=O)O)cc2S(=O)(=O)[O-])cc1 | – | 17.2 µM (active) |
| CC(C)COC(=O)c1ccc(O)cc1 | -0.408% (inactive) | – |
| COc1ccc(C(=O)NCc2ccc(OCCN(C)C)cc2)cc1OC | 4.53% [at 42.5 µM] (inactive) | – |
| O=C(O)CCC(=O)OC[C@@H](NC(=O)C(Cl)Cl)[C@H](O)c1ccc([N+](=O)[O-])cc1 | 1.44% [at 42.5 µM] (inactive) | – |
| COC(=O)C1=C(C)NC(C)=C(C(=O)OC(C)(C)CN(C)CCC(c2ccccc2)c2ccccc2)C1c1cccc([N+](=O)[O-])c1 (stereo not given) | -10.6% [at 42.5 µM] (inactive) | – |
| c1ccc2sc(SSc3nc4ccccc4s3)nc2c1 | 9.75% [at 19 µM] (inactive) | – |
| O=C(O)CN1C(=O)c2cccc3cccc(c23)C1=O | 2.16% [at 42.5 µM] (inactive) | – |
| CC(C)(O)CCc1ccccc1 | 0.0719% (inactive) | – |
| FC(F)(F)C(F)(F)C(F)(F)C(F)(F)CCI | 1.49% [at 42.5 µM] (inactive) | – |
| Cc1cc(CCC(=O)OCCOCCOCCOC(=O)CCc2cc(C)c(O)c(C(C)(C)C)c2)cc(C(C)(C)C)c1O | 1.73% (inactive) | – |
| C=Cc1ccc(OC(C)=O)cc1 | 1.43% (inactive) | – |
| c1ccc(CCCc2ccncc2)cc1 | -8.26% (inactive) | – |
| CC(=O)C(=O)CC(C)C | 0.654% (inactive) | – |
| CC(C(=O)O)c1ccc(C(=O)c2cccs2)cc1 (stereo not given) | 3.47% [at 42.5 µM] (inactive) | – |
| ClC1=C(Cl)C1(Cl)Cl | 0.338% (inactive) | – |
| C=C(C)c1ccccc1 | -0.0852% (inactive) | – |
| CC(C)Cc1ccc(CC(=O)O)cc1 | 3.32% [at 42.5 µM] (inactive) | – |
